# Source: PubChem BioAssay (University of Kansas High Throughput Screening Laboratory)
# Pf apPOL inh – Pf-apPOL inhibitors, biochemical, fluorescence. 210,000 compounds, 0.25% hits. inhibition, % at 10 µM. Recombinant Pf-apPOL, molecular beacon fluorescence, 1.5 h. Plasmodium falciparum apicoplast DNA polymerase (apPOL)
# mHTT-CaM PPI inh – mutant huntingtin-calmodulin interaction inhibitors – biochemical, AlphaScreen, primary screen; AlphaScreen His-mHTT/GST-CaM binding, luminescence; inhibition, % at 15 µM; 190,000 compounds, 3.6% hits;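 note: 0% = both proteins with DMSO and 100% = one protein alone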
# * = called active by the depositor; / = no result given; ! = a repeat was not active. In the library only some 3.5% were active in any assay of this set; here they are far more common. Cut-off read from the data, not from the text of the source: active = inhibition above about 50%; inactive = the rest.
SMILES,Pf apPOL inh,mHTT-CaM PPI inh
CC1(C)CC(NCc2ccccc2)CC(C)(C)N1,-1.0,-2.6
Cc1ccc(C2CC(c3cccn3C)=NN2C(=O)CN(C)C(=O)C(C)C)cc1 (stereo unspecified),-5.2,62.1*
CC(C)Sc1cccc(C(=O)Nc2nnc(-c3ccnn3C(C)C)o2)c1,-214.5,68.4*
COc1ccc(C=C2Oc3cc(C)c(CN4CCOCC4)c(O)c3C2=O)cc1,3.5,0.7
c1ccc(CN2CCCCC2c2nncn2CC2CC2)cc1 (stereo unspecified),4.5,0.7
Cc1cccc(CNC(=O)C2CCCN(c3cnn(C)c(=O)c3)C2)c1 (stereo unspecified),0.0,-3.5
O=C(Nc1nnc(-c2ccc(F)cc2)o1)c1ccc(S(=O)(=O)N2CCCc3ccccc32)cc1,-72.0,-5.0
O=C(CSc1ccccn1)Nc1ccc(Br)cc1,3.1,-12.0
CS(=O)(=O)Nc1cccc(NC(=O)Cc2csc(NC(=O)c3cnccn3)n2)c1,20.0,97.4*
O=C1S/C(=C\c2ccccc2F)C(=O)N1CNc1cccc([N+](=O)[O-])c1,-2.3,-2.0
O=C(O)CCC(=O)Nc1ccccc1Br,-9.8,-3.0
CC(C)(C)C1CC=C2C(C#N)=C(N)C(C#N)(C#N)C(c3ccc(Cl)cc3)C2C1 (stereo unspecified),-3.1,62.0*
COc1ccc2c(c1)C(C)=CC(C)(C)N2,-4.3,94.0*!
O=C1OC(c2ccc(Cl)cc2Cl)=N/C1=C\c1ccccc1[N+](=O)[O-],-1.3,-3.0
O=C1OC(c2ccccc2F)=N/C1=C\c1ccc(I)cc1,7.3,1.0
CCOc1ccc(C=C2Oc3cc(OC(=O)c4ccco4)ccc3C2=O)cc1,-7.9,5.4
O=C(N1CCN(c2cccc(Cl)c2)CC1)C1(S(=O)(=O)c2ccc(Cl)cc2)CC1,-5.0,13.0
CCc1nc(N2CCCC2=O)sc1C(=O)N1CCN(c2cccc(C)c2C)CC1,-1.3,63.8*
COc1ccc(OC)c(S(=O)(=O)N2CCC3(C2)C(=O)Nc2ccccc23)c1 (stereo unspecified),-3.8,98.6*
O=C(NC1CC1)C1CCN(c2ncccc2-c2nc(-c3ccc(Cl)cc3)no2)CC1,-5.8,-8.1
N#Cc1ccc(S(=O)(=O)N2CC3CC(NC(=O)c4ccccc4)C2C3)cc1 (stereo unspecified),-4.3,4.3
O=c1oc2ccc(Cl)cc2n1CNc1ccccc1,-20.2,6.0
COc1ccccc1NC(=O)C1CC(Cl)=CCC1C(=O)O (stereo unspecified),-0.1,3.4
CCN(CC)c1ccc(/C=C2/N=C(c3ccccc3)NC2=O)cc1,-4.7,88.0*
Cc1c(Cc2ccccc2)sc(NC(=O)CCc2ccccc2)c1C(N)=O,-10.2,51.9*
SMILES,Pf apPOL inh,mHTT-CaM PPI inh
COC1CCC(OC)CC1 (stereo unspecified),/,-2.4
COC(=O)CN(C)C(=O)NC12CC3CC(CC(C3)C1)C2,-0.2,-3.0
Oc1ccc(Cl)cc1C1=NC2(CCNCC2)NC(c2ccccc2O)C1 (stereo unspecified),-3.6,100.3*
O=C1C2=C(Nc3ccccc3SC2c2ccc(Br)cc2)c2ccccc21 (stereo unspecified),/,70.2*
CCCCC(=O)NC(c1ccccc1)c1cc(Cl)c2cccnc2c1O (stereo unspecified),10.9,22.0
COc1ccccc1CN1CCc2nc(N3CCN(c4ccccc4)CC3)ncc2C1,1.5,24.0
COc1ccc(CN2CCc3nc(N4CCC(C)CC4)ncc3C2)cc1,-2.0,4.1
O=C(Nc1nc(-c2cc([N+](=O)[O-])cs2)cs1)c1cc(-c2ccco2)on1,3.5,-10.4
Cc1ccc(Cl)cc1S(=O)(=O)NCC(=O)N1CCOC(c2ccccc2)C1 (stereo unspecified),-2.5,-10.2
CC(=O)Nc1ccc(S(=O)(=O)NCCCNc2ccc([N+](=O)[O-])cc2Cl)cc1,-6.5,11.2
COc1ccc(NC(=O)C2CCN(c3cncnc3N(C)C)CC2)cc1OC,-12.1,14.1
CC(=O)c1cccc(Nc2nc(-c3ccccn3)cs2)c1,-11.3,86.4*
COc1cccc2cc(-c3cc(=O)oc4ccc(OC(=O)C5CC5)cc34)oc12,0.1,-2.0
Cn1c(C2CCN(S(=O)(=O)c3ccccc3)CC2)cc(=O)n2nccc12,-3.8,-1.3
CCc1cc(-c2n[nH]c(C)c2Oc2ccccc2)c(O)cc1O,-9.8,81.0*
CCOc1c(Br)cc(/C=C(\C#N)c2nc3ncc(Br)cc3[nH]2)cc1OC,-2.4,19.0
COc1ccccc1/C=C/C(=O)Nc1nc2nccc(-c3ccccc3)n2n1,-4.5,5.0
CC(C)n1cc2cc(C(=O)N3CCN(Cc4cccc(F)c4)CC3)sc2c1,2.8,70.9*
O=C1c2ccccc2C(=O)c2c1cc(S(=O)(=O)O)c(O)c2O,/,52.0*
COCC(C)(O)CNC(=O)c1cccs1 (stereo unspecified),2.4,-8.7
Cn1c(NN)nc2sc3c(c2c1=O)CC(C)(C)OC3,-4.0,36.1
CSC1=NSC2=NC(=O)/C(=C\c3ccc4c(c3)OCO4)C(=N)N12,-4.4,13.0
CCN(CC)CCNC(=O)COc1ccc(OC)cc1,3.1,-1.4
COc1cc(-c2nc3n(n2)C(c2ccccc2)C2=C(CCCC2=O)N3)cc(OC)c1OC (stereo unspecified),-2.6,52.4*
CCOC(=O)C(=CNc1cccc(C(=O)OC)c1)C(=O)OCC,-4.9,/
SMILES,Pf apPOL inh,mHTT-CaM PPI inh
CCOC(=O)c1cnc2nc(C)ccc2c1Nc1ccc(F)cc1Cl,0.4,40.3
O=S(=O)(Nc1ccc(Nc2ccccc2)c(NS(=O)(=O)c2ccccc2)c1)c1ccccc1,-1.8,62.9*
CCCCC(=O)N1C/C=C\C(c2ccc(OC)cc2)N(Cc2ccc(F)cc2)C(=O)[C@@H]1C (stereo partly specified),-2.8,35.0
O=C(c1cccc(OCC2CCCN(C(=O)c3ccc(Cl)cc3)C2)c1)N1CCCC1 (stereo unspecified),-8.2,10.4
Cc1ccc(Cl)cc1N1CCN(C(=O)Cc2c(C(=O)O)[nH]c3ccc(Cl)cc23)CC1,-0.1,98.0*
COc1cc(C)c(S(=O)(=O)n2nnc3ccccc32)cc1C,3.3,-14.2
CCN1C(=O)Cc2ccccc2C1C(=O)N1CCCCCC1 (stereo unspecified),2.4,0.9
O=C(O)c1cccc(Nc2nc(-c3ccccn3)cs2)c1,-4.1,96.0*
CC1(C)CC(NC(=O)C(=O)Nc2ccc(F)cc2)CC(C)(C)N1,-2.2,1.9
CCCCN1COc2ccc3c4c(oc3c2C1)C(=O)c1ccccc1C4=O,10.9,69.6*
COc1ccc(C2OC3=C(C(=O)CC(C)(C)C3)C(N)=C2C#N)cc1 (stereo unspecified),-1.4,4.0
CCCN1C(=O)/C(=C\c2nc3ccccc3c(=O)[nH]2)c2cc(Br)ccc21,3.6,68.0*
COc1ccc(C(=O)N2CCN=C2N2CCCC2)cc1,1.9,-7.3
O=C(CSc1nc2ccccc2o1)NCCSCc1ccco1,62.9*,/
CC(C)C1N=C(c2cccc(Br)c2)CC(c2ccccc2O)N1 (stereo unspecified),0.3,-4.0
CCC(C)Nc1nc(-c2cc(OC)c(OC)c(OC)c2)nc2ccccc12 (stereo unspecified),51.2*,-4.0
CCOc1ccc(NC2=CC(=NS(=O)(=O)c3ccc(OC)cc3)c3ccccc3C2=O)cc1,-0.5,38.0
Fc1ccccc1CN1CCc2nc(N3CCN(c4ncccn4)CC3)ncc2C1,-1.4,100.0*
Cc1ccccc1N=c1scc(-c2ccccc2)n1Cc1ccco1,0.3,73.0*
